# Source: PubChem
# SNCA viab count = counter-screen for SNCA expression inhibitors: cell viability. 150,000 compounds, 0.12% hits. HEK-293-SNCA-luc viability, GF-AFC fluorescence, 24 h. Potency, µM (doses to about 57.1 µM), without a hit: at the top dose activity change, negative = cytotoxicity, usual class: cytotoxic. AID 1671193;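 note: 0% = DMSO-treated cells and -100% = medium-only wells without cells; nearly all actives have a fitted effect of over 30% in size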
#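 HEK-293-SNCA-luc cells (1500/well) plated 24 h, then exposed 24 h to a dilution series; GF-AFC added 30 min at 37C, fluorescence 405/540 nm; normalised to medium-only and DMSO wells, Hill fit.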
# hNpr1 antagonist = blocks ANP-stimulated signaling of human Npr1 receptor; P16066; HEK293 hNpr1 GloSensor cGMP, ANP-stimulated luminescence; Potency, µM (titrated, usually from 46.3 µM), inactives show at the top dose activity change, negative = inhibition, usual class: inhibitors; 76,000 compounds, 1.6% hits; calls by dose curve; note: nearly all actives have a fitted effect of over 60% in size
#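 HEK293 cells stably expressing human Npr1 and cGMP GloSensor pGS-40F, loaded 2 h with 2% GloSensor reagent, given compound 30 min at room temperature. Luminescence read before and 20 min after 0.1 nM hNppA.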
# HEK cytotox = cytotoxic compounds in HEK 293 cells | Potency, µM (doses to about 115 µM), for inactives: top-dose activity change, negative = cytotoxicity, usual class: inhibitors | 94,000 compounds, 6.6% hits | HEK 293 viability, ATP luminescence (CellTiter-Glo), 48-72 h | AID 1345083; note: nearly all actives have a fitted effect of over 60% in size
#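 250 HEK 293 cells/well; compound by pintool; incubated 48 or 72 hr at 37 degree Celsius; CellTiter-Glo added, 10 min RT, luminescence imaged.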
# Luciferase inh = blocks purified firefly luciferase enzyme activity; P08659; purified P. pyralis luciferase, luminescence, biochemical; Potency, µM (top dose mostly 115 µM), usual class: inhibitors; 76,000 compounds, 2.5% hits; note: nearly all actives have a fitted effect of over 65% in size
# Target sequence (P08659 whole entry, looked up): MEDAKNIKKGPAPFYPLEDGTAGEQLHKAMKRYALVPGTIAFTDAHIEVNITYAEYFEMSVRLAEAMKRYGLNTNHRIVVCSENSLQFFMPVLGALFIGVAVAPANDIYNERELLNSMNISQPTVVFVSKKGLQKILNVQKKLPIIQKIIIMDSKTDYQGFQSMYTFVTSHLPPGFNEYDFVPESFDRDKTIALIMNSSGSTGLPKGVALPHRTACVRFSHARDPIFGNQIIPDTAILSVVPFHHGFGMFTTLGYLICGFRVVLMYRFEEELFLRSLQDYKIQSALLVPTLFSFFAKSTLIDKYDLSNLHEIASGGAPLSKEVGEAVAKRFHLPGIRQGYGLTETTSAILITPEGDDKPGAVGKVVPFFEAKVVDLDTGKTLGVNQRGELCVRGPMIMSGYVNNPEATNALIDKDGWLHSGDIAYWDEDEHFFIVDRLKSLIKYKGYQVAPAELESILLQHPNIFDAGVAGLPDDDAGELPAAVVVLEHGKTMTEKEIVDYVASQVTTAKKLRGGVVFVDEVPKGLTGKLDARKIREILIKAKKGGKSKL
#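 Inhibitors were tested against purified firefly luciferase in a biochemical, low-substrate format (both substrates at 10uM) and luminescence measured with a CCD imager.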
# SNCA expr inhib = reduces expression of the alpha-synuclein gene; HEK-293 SNCA-luciferase knock-in, luminescence, 24 h; Potency, µM (highest dose often 57.2 µM), for the others: at the top dose activity change, negative = inhibition, most hits filed as inhibitors; 140,000 compounds, 0.17% hits;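 note: plate controls were DMSO cells for no effect and cell-free wells for full effect; nearly all actives have a fitted effect of over 45% in size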
# NIH3T3 tox = NIH 3T3 cell cytotoxicity; Potency, µM (series often up to 96.7 µM), for inactives: at the highest dose activity change, negative = cytotoxicity, usual class: inhibitors; AID 1345082; 94,000 compounds, 4.3% hits; NIH 3T3 viability, CellTiter-Glo ATP luminescence, 48-72 h; note: nearly all actives have a fitted effect of over 55% in size
#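 Cells were seeded at 400 per well, treated with pin-transferred compound, and kept 48 or 72 hr at 37 °C before CellTiter-Glo addition and luminescence imaging of cellular ATP.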
# Active calls of the source: *; i = inactive; ? = inconclusive; nt = no result shown; ! = not active in a repeat; [ ] = remark or other dose. Rows were chosen to be rich in hits. Some 7.2% of all compounds tested hit in one or more screens of this group. Unless noted, calls come from the whole dose curve; as a rule, active = well fitted curve in the direction sought with a large enough effect; inconclusive = small, poorly fitted or top-dose-only effect, or another doubt; inactive = no such curve, though single readings can be large; an effect the other way counts as inactive or inconclusive. Unless noted, % is set by controls: 0 for no effect and ±100 for the full control effect; potency is the fitted concentration of half-maximal effect.
SMILES,SNCA viab count,hNpr1 antagonist,HEK cytotox,Luciferase inh,SNCA expr inhib,NIH3T3 tox
CCc1cccc2c(C(CC(=O)NCc3ccc(F)cc3)c3cccc(OC)c3OC)c[nH]c12 (configuration not stated),1.5%,-0.2%,?,i,-10.0%,?
O=C1[C@@H]2C[C@@H](CN2Cc2cnc3ccccc3c2)Oc2ccccc2N1CC1CC1,?,-23.5%[70.6 µM],50.1µM*,i,-25.9%[87.6 µM],?
CCc1cccc(NC(=O)Cn2c(-c3cccc(Cl)c3)nc(C)c(CCO)c2=O)c1,1.4%,-5.3%,39.8µM*,i,-20.6%,?
C=CCOc1c(OC)ccc2c1CN(Cc1ccccc1)C(=O)CCN2CC(O)Cc1ccccc1 (configuration not stated),nt,nt,50.1µM*,nt,nt,?
C[C@@H]1C(=O)O[C@H]2[C@H]1CC[C@@]1(C)Cc3sc(NC(=O)CC(C)(C)C)nc3[C@@H](C)[C@H]21,?,-20.6%[70.6 µM],31.6µM*,20µM*,-34.9%[87.6 µM],?
O=C(c1cc(-c2cccnc2)c2nncn2n1)N1CCOCC1,-0.4%,nt,i,nt,6.2%,2.1%
COc1cccc(CN2C(=O)OC3(CCN(C(C)=O)CC3)C2(C)c2cccnc2)c1 (configuration not stated),-2.4%[87.6 µM],2.2%[70.6 µM],-0.5%[172 µM],i,-6.4%[87.6 µM],89.1µM*
CCN(CC)C(=O)CCC1CCN(C(=O)c2ccccc2F)CC1,-16.5%,-3.6%,-10.0%,35.5µM*,61.5%,i
COc1cc(Cl)c(C)cc1NC(=O)CN1C(=O)NC2(CCS(=O)(=O)CC2)C1=O,0.4%,-1.3%,-5.6%,i,-12.9%,0.4%
Cc1nc(-c2ccc(F)cc2)n(CC(=O)NCc2ccc(F)cc2)c(=O)c1CCO,-15.3%,-1.8%,-8.9%,i,?,-24.8%
O=C(NCc1ccc(F)cc1)c1nc(-c2ccc(F)cc2)c2ccccn12,-4.1%,3.5%,?,i,8.9%,-17.8%
C=CCn1cc(CN2CCOc3c(O)cc(-c4cccc(Cl)c4)cc3C2)cn1,7.6%,-18.0%,?,i,6.5%,?
COCCNC(=O)[C@@H]1C[C@H](Oc2cccnc2)CN1C(=O)C1(C)CCCCC1,2.6%,-0.6%,-13.9%,i,7.6%,4.9%
CCOc1cccc2c1OC[C@@H]1CN(CCOC)C(=O)CCN(C(=O)CC)[C@H]21,nt,nt,-4.4%,nt,nt,?
COCc1ccc2c(c1)c(OC(C)(C)C(=O)NCC[S+](C)(=O)[O-])nn2Cc1cccnc1,4.8%,-1.3%,i,i,12.3%,?
COC[C@@H]1CN(Cc2cccc(OC)c2OC)C[C@H]1c1ccncc1,1.8%,-17.2%,39.8µM*,i,19.2%,?
O=C(NC1CCN(c2cc(-c3ccccc3)[nH]n2)CC1)c1ccc(Cl)cc1,10.3%,-26.8%,?,i,0.6%,20µM*
COc1cccc(NC(=O)c2c(C)oc3ccn(Cc4ccc(F)cc4)c(=O)c23)c1,-28.3%,-3.4%,?,i,-12.6%,-19.2%
COCCN1C(=O)[C@@H]2C[C@@H](CN2Cc2ccc3ccccc3n2)Oc2ccccc21,-11.9%[87.6 µM],-15.7%[70.6 µM],?,?,46.3%[87.6 µM],100µM*
O=C(NC1CCN(C(=O)N2CC3CC(C2)[C@H]2CCCC(=O)N2C3)CC1)c1ccccn1 (some centres not stated),2.4%,1.1%,2.1%,i,4.5%,0.5%
O=C(NCCc1ccccc1)C1c2ccccc2C(=O)N(Cc2ccccc2)C12CCCC2 (configuration not stated),-11.1%,-11.6%,39.8µM*,i,?,31.6µM*
COc1ccccc1Nc1ccnc(N2CCN(C(=O)NC(C)C)CC2)n1,-4.7%,nt,?,nt,?,?
CCc1ccc(NC(=O)c2cc3n(n2)CC(c2ccc4c(c2)OCO4)OC3)cc1 (configuration not stated),0.5%,11.2µM*,31.6µM*,?,-20.2%,?
Cn1ccc2cc(-c3csc(CN4CC(C)(NC(=O)C5CC5)C4)n3)ccc21,0.0%[87.6 µM],?,?,?,40.1%[87.6 µM],?
CC(C)c1ccc(CN2CCC3(CC2)OC(=O)N(Cc2ncccn2)C3(C)c2ccccc2)cc1 (configuration not stated),-21.7%,0.1%,39.8µM*,i,-26.7%,?
SMILES,SNCA viab count,hNpr1 antagonist,HEK cytotox,Luciferase inh,SNCA expr inhib,NIH3T3 tox
COc1ccccc1-c1ccc(CN2CCCCC2C(=O)NC2CCCC2)cc1 (configuration not stated),nt,nt,35.5µM*!,nt,nt,?
CN1CCCN(C(=O)Cc2ccc(OC(F)(F)F)cc2)c2ccccc21,-8.5%,-1.4%,?,i,-21.7%,39.8µM*
COC(=O)CNC(=O)C1CCCN(Cc2cccc(-c3cccs3)c2)C1 (configuration not stated),20.4%,nt,-10.8%,nt,21.2%,?
O=C(Nc1cccc(F)c1)c1ccc(Cn2ccn3nc4c(c3c2=O)CCCC4)cc1,-29.9%,?,?,?,?,?
COc1cc(F)ccc1-c1nccc2c(=O)cc(N(C)C3CCOCC3)oc12,6.8%[87.6 µM],6.2%[70.6 µM],-31.7%[172 µM],i,?,?
COc1ccc(-c2cn3cc(C(=O)NC(C)C)nc3s2)cc1,1.2%[87.6 µM],nt,?,nt,186.3%[87.6 µM],?
CCCn1cc(-c2ccncc2)cc1C(=O)N1CCN(c2ccccn2)CC1,0.1%,?,?,i,-7.1%,?
CCCOC1CCCN(C(=O)c2ccc3nc(-c4ccc(F)cc4)cn3c2)C1 (configuration not stated),5.0%,0.2%,25.1µM*,i,23.2%,-1.6%
O=C(O)C1CCCN(c2cn[nH]c(=O)c2)C1 (configuration not stated),0.7%,4.6%,4.4%,i,-15.9%,1.1%
CN(C)CCCC(=O)N1CCC2(CC1)CN(C(=O)Cc1ccc(O)cc1)CCO2,0.1%,nt,i,nt,7.1%,4.2%
CCN1c2cc(C(=O)N3CCN(c4ccccc4F)CC3)ccc2C(=O)N2CCCCC21 (configuration not stated),11.6%[12.5 µM],0.0%,?,i,0.6%,-14.9%
COc1ccc(CN2CC3(C2)C(=O)Nc2ccccc23)cc1,-9.5%[87.6 µM],nt,?,nt,6.9%[87.6 µM],?
